HCV inhibitor: inhibitors of hepatitis C virus infection | Huh7.5.1 HCVcc-Cre infection, luciferase reporter, 44 h | Potency, µM (highest dose often 41.8 µM), without a hit: at the top dose activity change, negative = inhibition, most hits filed as inhibitors | actives 3.4% (n = 340,000) | AID 651820; also: potency is read from the fitted curve at half-maximal effect
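A cell-based infection assay in which seeded cells (1,000 per well) receive test compound after 4 h, are inoculated with HCVcc-Cre at approximately 0.5 moi, and are incubated 44 h before luminescence detection.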
FMDV antiviral: antivirals against foot and mouth disease virus. FMDV antiviral cell-based qHTS. Potency, µM (titrated, usually from 57.9 µM), inactives show top-dose activity change, negative = inhibition, most hits filed as inhibitors. actives 1.2% (n = 410,000). AID 1159524; calls by dose curve; tested in HEK293T cells; also: read-out not given here; potency is read from the fitted curve at half-maximal effect; nearly all actives have a fitted effect of over 45% in size
AmpC no deterg: AmpC beta-lactamase inhibition without detergent; Potency, µM (top dose mostly 57.1 µM), for inactives: at the top dose activity change, negative = inhibition, most hits filed as inhibitors; AID 485341; AmpC nitrocefin hydrolysis, absorbance 480 nm, 0.0001% Triton; actives 0.52% (n = 330,000); P00811;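 also: potency is read from the fitted curve at half-maximal effect; plate controls were no compound for no effect and no enzyme for full effect; nearly all actives have a fitted effect of over 20% in size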
Target sequence (P00811 whole entry, looked up): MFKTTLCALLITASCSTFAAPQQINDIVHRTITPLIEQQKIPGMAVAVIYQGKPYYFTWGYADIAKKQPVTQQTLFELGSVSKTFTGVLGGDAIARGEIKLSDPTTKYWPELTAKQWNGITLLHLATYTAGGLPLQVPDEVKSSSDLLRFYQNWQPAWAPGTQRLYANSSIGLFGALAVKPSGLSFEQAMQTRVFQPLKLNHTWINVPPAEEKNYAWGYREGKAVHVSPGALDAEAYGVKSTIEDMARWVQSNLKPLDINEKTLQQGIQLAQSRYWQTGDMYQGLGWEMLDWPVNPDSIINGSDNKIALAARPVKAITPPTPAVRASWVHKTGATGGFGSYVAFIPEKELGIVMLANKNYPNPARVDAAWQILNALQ
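AmpC (5.3 nM in the dispensed reagent) in 20 mM phosphate pH 7.0 with 0.01% (detergent screen) or 0.0001% Triton X-100 was preincubated with compounds for 15 min at room temperature. Nitrocefin was then added from an 800 uM solution, and hydrolysis was followed at 480 nm.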
HCMV inh: human cytomegalovirus inhibition; HFF cells, HCMV-luciferase reporter, 72 h; stronger effect = lower value; activity change, negative = inhibition, % at 57.5 µM; actives 4.5% (n = 410,000); AID 1259415; in the data active = activity change below about -60%; inconclusive = no clear call, values can overlap the other calls; inactive = above about -39%
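Luciferase read-out from HCMV-luciferase-infected HFFs (MOI 1 PFU/cell) 72 h post infection at 37C; compounds added after 16 h cell attachment; activity normalized between buffer-only basal and Salinomycin (10uM) inhibitor controls.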
AmpC inh detg: AmpC beta-lactamase inhibition with detergent present | Potency, µM (doses to about 114 µM), for the others: at the highest dose activity change, negative = inhibition, most hits filed as inhibitors | actives 0.041% (n = 370,000) | P00811 | AmpC hydrolysis of nitrocefin, absorbance 480 nm, 0.01% Triton;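 also: potency is read from the fitted curve at half-maximal effect; 0% = no-compound wells and -100% = no-enzyme wells; nearly all actives have a fitted effect of over 25% in size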
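AmpC (5.3 nM in the dispensed reagent) in 20 mM phosphate pH 7.0 with 0.01% (detergent screen) or 0.0001% Triton X-100 was preincubated with compounds for 15 min at room temperature. Nitrocefin was then added from an 800 uM solution, and hydrolysis was followed at 480 nm.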
Numbers without * were called inactive; ? = inconclusive; . = no result shown; ! = not confirmed by another sample. In the library only some 7.3% were active in any assay of this set; here they are far more common. Unless noted, calls follow the shape of the dose curve; as a rule, active = well fitted curve in the direction sought with a large enough effect; inconclusive = small, poorly fitted or top-dose-only effect, or another doubt; inactive = no such curve, though single readings can be large; an effect the other way counts as inactive or inconclusive. Unless noted, % is scaled to controls: 0 for no effect and ±100 for the full control effect.

SMILES	HCV inhibitor	FMDV antiviral	AmpC no deterg	HCMV inh	AmpC inh detg
O=C(CN(c1cccc(Br)c1)S(=O)(=O)c1ccccc1)N1CCc2ccccc2C1	.	12%	.	-6	-3%
CC(C)(C)c1cc(NC(=O)CCSc2nnc3ccccn23)cc(C(C)(C)C)c1	4µM*	-17%	.	-30	.
O=C(CCc1ccccc1)N=C1SC2CS(=O)(=O)CC2N1c1ccccc1F (stereo unspecified)	7%	-7%	5%	-37	-2%
CCC(CO)Oc1cc(NC(=O)c2cccc([N+](=O)[O-])c2)c2ncn(C(C)C)c2c1 (stereo unspecified)	2.8µM*	-22%	-5%	-13	.
COc1ccc(C2=NN(C)C(=NCc3ccccc3)SC2)cc1	7.9µM*	19%	-16%	-13	-11%
CCc1ccc(C(=O)COC(=O)c2n[nH]c3ccccc23)cc1	-19%	-9%	-44%	-65*	1%
S=C(Nc1cc(Cl)ccc1Oc1ccccc1)N1CCN(c2ccccn2)CC1	11µM*	-5%	-25%	-78*	-14%
Nc1ccc(C2(c3ccc(N)cc3)C(=O)Nc3ccccc32)cc1	1%	.	-12%	-62*	?
CCC1CN(C(=O)N2CCC(C(=O)NCCc3ccc(OC)cc3OC)CC2)c2cc(C)ccc2O1 (stereo unspecified)	.	28µM*	.	-1	-8%
Cc1ccc2ncccc2c1[N+](=O)[O-]	5%	-12%	-11%	-23	?
O=C(CN1C(=O)NC2(CCc3ccccc32)C1=O)c1ccc(Br)s1 (stereo unspecified)	12%	7%	-27%	?	4%
O=C(Nc1ccc(-c2noc(CCc3ccccc3)n2)cc1)c1ccco1	?	-32%	-20%	-88*	?
COc1ccc(Cl)cc1C(=O)CSc1nnnn1C1CCCCC1	?	-24%	-21%	-62*	1%
Cn1c(-c2csc(-c3cccc(C(F)(F)F)c3)n2)n[nH]c1=S	8%	8%	-38%	-84*	3%
N=c1c(C(=O)NCc2ccco2)cc2c(=O)n3ccccc3nc2n1Cc1ccc(Cl)cc1	5µM*	-3%	38%	19	5%
N#CCc1ccc(OCCCN2CCC(C(O)(c3ccccc3)c3ccccc3)CC2)cc1	.	-25%	.	13	.
COC(=O)c1ccccc1NC(=O)Cn1c(=O)n(CCCC(=O)NCc2ccccc2OC)c(=O)c2ccccc21	.	-30%	.	2	10%
N#Cc1cccc(NC(=O)c2cc(C3CCCCN3C(=O)C3CC3)on2)c1 (stereo unspecified)	.	?	.	-63*	.
COC(=O)C1=C(C)N(C(C)C)C(=O)C1(NC(=O)c1ccccc1OC)C(F)(F)F (stereo unspecified)	.	-20%	.	4	-3%
O=C1/C(=C/c2ccc([N+](=O)[O-])cc2)C=C(c2ccccc2)N1c1ccc(O)cc1	?	?	-52%	-83*	-7%
Cc1ccccc1OCC(=O)Nc1ccc(NC(=O)c2ccco2)cc1	?	-1%	3%	-80*	-8%
CN(c1ccc(C(=O)N2CCN(Cc3ccc4c(c3)OCO4)CC2)cc1)S(=O)(=O)c1ccccc1	6.3µM*	?	123%	-101*	-14%
Nc1nonc1-c1nc2ccccc2n1CC(=O)Nc1ccccc1	?	-2%	-20%	19	-6%
Cn1c(SCc2cccc(Br)c2)nc2ccccc2c1=O	22µM*	?	-20%	-30	-2%
COC(=O)c1c(NC(=O)Cn2cc([N+](=O)[O-])cn2)sc2c1CCC2	?	-21%	-27%	-38	-3%
SMILES	HCV inhibitor	FMDV antiviral	AmpC no deterg	HCMV inh	AmpC inh detg
O=C(N/N=C/c1ccccn1)c1cc(-c2ccccc2)nc2ccccc12	11%	-41%	6%	10	2%
O=C(O)C1CCN(C(=O)CSc2nc3cc(Cl)ccc3c(=O)n2Cc2ccccc2)CC1	-30%	-2%	-13%	-31	?
CCOc1ccc2nc3ccc4[nH]onc4c3c2c1	2.5µM*	.	.	?	.
CC(Oc1ccccc1)C(=O)N=C1SC2CS(=O)(=O)CC2N1c1ccc(F)cc1 (stereo unspecified)	4%	28%	33%	35	0%
COc1ccc(N2C(=O)C3CCCCC3C2=O)cc1NC(=O)c1ccccc1 (stereo unspecified)	-15%	-17%	-34%	-33	-6%
Cc1ccc(C)c2[nH]c(=O)c(CCNC(=O)CCc3ccccc3)cc12	0%	-2%	-12%	-76*	?
CCN(CC)S(=O)(=O)c1ccc(C(=O)/C=C/c2ccc(-c3ccc([N+](=O)[O-])cc3)o2)cc1	-14%	-11%	-33%	6	-1%
Cn1cc(-c2cc3n(n2)CCC(=O)N3CCCC(=O)Nc2ccccc2F)c2ccccc21	.	-22%	.	8	13%
COc1ccccc1N1CCN(C(=O)CSc2ccccc2)CC1	6%	-7%	36%	114	-2%
O=C1c2cccnc2C(=O)N1CO	-9%	-20%	-5%	-32	-8%
NNc1nc(-c2ccccc2)cc(-c2ccccc2O)n1	?	15%	-24%	13	-1%
Cc1cccc(-n2ncc3c2CCCC3NC(=O)C2CCOCC2)c1C (stereo unspecified)	22µM*	0%	43%	-38	-1%
O=C1NC(=O)C(CSc2ccccc2)(c2ccccc2)N1 (stereo unspecified)	1%	-9%	.	-11	.
Cc1cn2c(=O)c(S(=O)(=O)N3CCN(c4cc(Cl)ccc4C)CC3)c(C)nc2s1	.	-9%	.	-2	-1%
COc1ccccc1NC1=C(Cl)C(=O)N(C2CCCCC2)C1=O	13%	-15%	14µM*	-2	3%
O=C(Nc1cccc(Cl)c1)Nc1nnc(CC2=CCCCC2)s1	?	?	?	-98*	-7%
O=C1NC(=O)N(Cc2ccccc2)CC1Br (stereo unspecified)	5%	?	.	0	.
COc1ccc(/C=C\c2onc(C)c2S(=O)(=O)N2CCC(C(=O)Nc3cccc(OC)c3)CC2)cc1	.	14µM*	.	-27	4%
Cn1cc(C(=O)c2ccc(Cl)cc2Cl)cc1C(=O)N/N=C(\N)COc1ccccc1	-23%	-27%	-13%	-24	-8%
Nc1c(Br)cc2c3c(cccc13)-c1ccccc1-2	2.8µM*	18%	.	-33	.
c1ccc(CCc2nc(-c3cccnc3)no2)cc1	11µM*	42%	-10%	10	-1%
Cc1c(NC(=S)NC(=O)c2ccccc2Br)c(=O)n(-c2ccccc2)n1C	18%	6%	-13%	-3	2%
N#Cc1ccc(-c2cn(-c3ccccc3)c3[n+]2CCCS3)cc1	0%	-4%	-18%	-5	3%

Compound activity as filed in PubChem.
